Among the data in publication PMC7862700, “An all-to-all approach to the identification of sequence-specific readers for epigenetic DNA modifications on cytosine” are binding signal values, retold here.

Common to all, as to experiment: DAPPL (digital affinity profiling via proximity ligation, sequencing); 10 mM Tris-HCl pH 7.5, 50 mM NaCl, 1 mM DTT, 4% glycerol, room temperature, 30 min; GST-TFs on glutathione beads, 16-mer random dsDNA library, 0.1% formaldehyde crosslink after washing; high values mean tight binding
The target in one test is T1, FLI1 (Homo sapiens, UniProt Q01543 1-452).
T1 sequence: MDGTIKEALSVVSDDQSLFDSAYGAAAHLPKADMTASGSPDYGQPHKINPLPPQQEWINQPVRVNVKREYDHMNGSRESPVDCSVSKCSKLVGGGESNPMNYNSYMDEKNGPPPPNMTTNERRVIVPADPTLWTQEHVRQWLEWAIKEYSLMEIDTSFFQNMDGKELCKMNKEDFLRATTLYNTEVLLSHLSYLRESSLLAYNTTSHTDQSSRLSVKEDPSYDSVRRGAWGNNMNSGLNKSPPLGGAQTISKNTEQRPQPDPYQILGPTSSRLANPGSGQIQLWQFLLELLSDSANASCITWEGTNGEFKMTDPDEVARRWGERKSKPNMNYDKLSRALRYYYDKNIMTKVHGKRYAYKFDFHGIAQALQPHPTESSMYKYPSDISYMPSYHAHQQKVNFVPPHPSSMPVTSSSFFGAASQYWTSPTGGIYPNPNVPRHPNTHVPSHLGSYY
The settings on record: protein: recombinant; tags: N-terminal GST; dsDNA, one strand shown. The procedure, abridged:
(§1)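 Binding signal is defined as a hexamer's read frequency for one factor over its frequency for the tag-only sample. To obtain reads, GST-fused human transcription factors were expressed in yeast, captured on glutathione beads, barcoded with DNA and pooled with that sample. Pools met 200 nmole of a 16-mer random double-stranded DNA library in Tris/NaCl/DTT/glycerol buffer for 30 min at room temperature before washing, 0.1% formaldehyde crosslinking, proximity ligation (BsaI/T4 ligase, 1 h, 37 °C), PCR and Illumina NextSeq500 sequencing.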

In the next test the target is T2, ELK1 (Homo sapiens, UniProt P19419 1-428).
T2 sequence: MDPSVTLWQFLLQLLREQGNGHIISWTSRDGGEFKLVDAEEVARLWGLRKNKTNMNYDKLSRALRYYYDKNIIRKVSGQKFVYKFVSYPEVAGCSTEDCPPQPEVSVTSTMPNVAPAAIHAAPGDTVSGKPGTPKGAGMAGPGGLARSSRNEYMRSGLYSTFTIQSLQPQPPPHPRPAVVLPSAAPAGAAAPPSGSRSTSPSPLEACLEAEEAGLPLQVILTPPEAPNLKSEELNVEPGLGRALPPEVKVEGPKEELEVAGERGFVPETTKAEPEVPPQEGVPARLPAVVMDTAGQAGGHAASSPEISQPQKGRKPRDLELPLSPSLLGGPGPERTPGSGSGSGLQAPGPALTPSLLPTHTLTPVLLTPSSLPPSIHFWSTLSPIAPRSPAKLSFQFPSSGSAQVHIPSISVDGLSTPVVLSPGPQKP
The settings on record: protein: recombinant; tags: N-terminal GST; dsDNA, one strand shown. The procedure, abridged: as §1

In the next test the target is T3, GABPA (Homo sapiens, UniProt Q06546 1-454).
T3 sequence: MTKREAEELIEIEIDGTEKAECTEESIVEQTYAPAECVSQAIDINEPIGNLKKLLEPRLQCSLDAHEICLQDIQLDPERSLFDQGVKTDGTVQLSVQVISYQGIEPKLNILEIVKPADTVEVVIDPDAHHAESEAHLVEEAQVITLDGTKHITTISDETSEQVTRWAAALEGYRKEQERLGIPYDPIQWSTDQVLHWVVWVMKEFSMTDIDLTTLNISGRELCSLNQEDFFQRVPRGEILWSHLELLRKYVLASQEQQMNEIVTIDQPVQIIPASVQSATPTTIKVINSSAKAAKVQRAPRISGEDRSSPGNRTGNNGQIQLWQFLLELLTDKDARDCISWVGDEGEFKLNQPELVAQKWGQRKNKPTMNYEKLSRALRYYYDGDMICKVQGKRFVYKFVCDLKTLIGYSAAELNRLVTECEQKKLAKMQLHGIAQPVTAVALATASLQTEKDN
As to conditions: protein: recombinant; tags: N-terminal GST; dsDNA, one strand shown. The essentials:
as §1

The next test concerns the target T4, ERG (Homo sapiens, UniProt P11308 1-479).
T4 sequence: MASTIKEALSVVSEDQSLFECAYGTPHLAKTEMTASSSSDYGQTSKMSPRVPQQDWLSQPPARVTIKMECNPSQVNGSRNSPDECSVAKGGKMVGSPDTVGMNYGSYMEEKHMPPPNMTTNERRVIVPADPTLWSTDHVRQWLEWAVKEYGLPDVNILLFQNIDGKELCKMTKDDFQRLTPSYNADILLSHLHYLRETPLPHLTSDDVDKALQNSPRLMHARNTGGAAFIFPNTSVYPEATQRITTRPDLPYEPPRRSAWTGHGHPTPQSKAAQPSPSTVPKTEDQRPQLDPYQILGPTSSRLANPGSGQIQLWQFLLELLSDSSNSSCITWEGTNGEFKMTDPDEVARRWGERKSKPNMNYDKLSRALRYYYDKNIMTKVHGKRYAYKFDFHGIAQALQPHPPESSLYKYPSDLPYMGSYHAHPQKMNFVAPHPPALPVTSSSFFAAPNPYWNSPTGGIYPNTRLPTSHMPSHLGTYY
As to conditions: protein: recombinant; tags: N-terminal GST; dsDNA, one strand shown. The procedure, abridged: as §1

The next test deals with ELF1 (Homo sapiens, UniProt P32519 1-619). As to conditions: protein: recombinant; tags: N-terminal GST; dsDNA, one strand shown. The essentials:
as §1

The target of another test is T5, EHF (Homo sapiens, UniProt Q9NZC4 1-300).
T5 sequence: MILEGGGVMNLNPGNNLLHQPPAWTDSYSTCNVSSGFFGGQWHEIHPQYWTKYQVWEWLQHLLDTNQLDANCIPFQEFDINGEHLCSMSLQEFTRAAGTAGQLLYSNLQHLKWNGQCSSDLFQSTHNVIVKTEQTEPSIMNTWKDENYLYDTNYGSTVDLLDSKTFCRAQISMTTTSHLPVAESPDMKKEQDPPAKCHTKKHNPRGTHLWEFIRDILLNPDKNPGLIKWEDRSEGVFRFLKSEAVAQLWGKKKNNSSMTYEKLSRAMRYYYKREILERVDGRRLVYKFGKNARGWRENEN
The settings on record: protein: recombinant; tags: N-terminal GST; dsDNA, one strand shown. The procedure, abridged:
as §1

In a further test the target is SPIB (Homo sapiens, UniProt Q01892 1-262). As to conditions: protein: recombinant; tags: N-terminal GST; dsDNA, one strand shown. The procedure, abridged:
as §1

Another test addresses T6, ELK3 (Homo sapiens, UniProt P41970 1-407).
T6 sequence: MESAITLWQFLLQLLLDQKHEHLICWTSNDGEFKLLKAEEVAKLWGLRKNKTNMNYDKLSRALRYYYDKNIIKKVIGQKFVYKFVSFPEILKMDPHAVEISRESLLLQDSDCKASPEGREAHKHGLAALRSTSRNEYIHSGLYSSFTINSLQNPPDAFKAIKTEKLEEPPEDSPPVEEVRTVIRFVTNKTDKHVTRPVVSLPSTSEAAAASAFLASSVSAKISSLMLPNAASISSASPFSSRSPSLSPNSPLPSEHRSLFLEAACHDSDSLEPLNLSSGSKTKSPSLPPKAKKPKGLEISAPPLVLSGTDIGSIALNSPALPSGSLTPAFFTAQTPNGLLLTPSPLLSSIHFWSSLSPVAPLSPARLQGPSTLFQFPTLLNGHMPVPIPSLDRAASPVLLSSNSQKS
As to conditions: protein: recombinant; tags: N-terminal GST; dsDNA, one strand shown. The procedure, abridged: as §1

For another test, the target named is T7, FEV (Homo sapiens, UniProt Q99581 1-238).
T7 sequence: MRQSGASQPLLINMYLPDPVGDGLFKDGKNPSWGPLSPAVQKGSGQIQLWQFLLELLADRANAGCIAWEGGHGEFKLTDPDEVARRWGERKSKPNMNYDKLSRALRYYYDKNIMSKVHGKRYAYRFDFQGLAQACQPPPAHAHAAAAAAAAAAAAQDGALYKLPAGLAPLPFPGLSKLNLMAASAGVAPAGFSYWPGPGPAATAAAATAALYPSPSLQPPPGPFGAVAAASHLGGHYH
As to conditions: protein: recombinant; tags: N-terminal GST; dsDNA, one strand shown. The procedure, abridged:
as §1

For a further test, the target named is ETV5 (Homo sapiens, UniProt P41161 1-510). As to conditions: protein: recombinant; tags: N-terminal GST; dsDNA, one strand shown. The essentials: as §1
Chain of ETV5 (P41161 whole entry): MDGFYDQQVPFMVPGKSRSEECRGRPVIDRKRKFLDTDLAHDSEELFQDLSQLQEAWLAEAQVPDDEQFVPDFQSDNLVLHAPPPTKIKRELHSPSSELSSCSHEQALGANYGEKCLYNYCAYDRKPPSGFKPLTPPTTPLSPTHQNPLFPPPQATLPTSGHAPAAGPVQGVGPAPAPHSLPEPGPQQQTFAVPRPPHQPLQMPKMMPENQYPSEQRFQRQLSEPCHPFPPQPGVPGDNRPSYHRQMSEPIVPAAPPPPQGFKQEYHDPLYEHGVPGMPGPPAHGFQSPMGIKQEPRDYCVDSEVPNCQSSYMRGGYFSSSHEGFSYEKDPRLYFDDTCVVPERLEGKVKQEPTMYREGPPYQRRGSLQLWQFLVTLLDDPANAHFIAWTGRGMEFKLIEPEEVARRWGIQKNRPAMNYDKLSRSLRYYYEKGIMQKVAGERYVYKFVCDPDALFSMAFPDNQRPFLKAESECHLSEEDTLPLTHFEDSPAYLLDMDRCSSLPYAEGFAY
The target in the next test is HSF1 (Homo sapiens, UniProt Q00613 1-529). As to conditions: protein: recombinant; tags: N-terminal GST; chain copies: 3; dsDNA, one strand shown. The essentials: as §1
Chain of HSF1 (Q00613 whole entry): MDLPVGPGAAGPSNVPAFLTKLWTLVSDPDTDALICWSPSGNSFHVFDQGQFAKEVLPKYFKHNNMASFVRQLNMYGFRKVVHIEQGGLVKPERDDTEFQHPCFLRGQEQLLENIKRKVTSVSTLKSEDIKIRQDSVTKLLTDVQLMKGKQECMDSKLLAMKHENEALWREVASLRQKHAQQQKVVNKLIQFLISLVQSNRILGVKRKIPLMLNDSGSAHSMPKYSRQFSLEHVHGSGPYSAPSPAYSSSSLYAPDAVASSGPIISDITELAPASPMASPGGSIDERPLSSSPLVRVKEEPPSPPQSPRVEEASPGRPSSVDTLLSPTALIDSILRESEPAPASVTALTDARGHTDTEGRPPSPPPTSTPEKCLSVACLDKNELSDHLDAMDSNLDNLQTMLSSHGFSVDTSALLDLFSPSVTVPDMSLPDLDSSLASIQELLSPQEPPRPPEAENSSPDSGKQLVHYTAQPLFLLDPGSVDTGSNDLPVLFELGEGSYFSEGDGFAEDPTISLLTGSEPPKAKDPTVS
Another test has as its target ELF4 (Homo sapiens, UniProt Q99607 1-663). As to conditions: protein: recombinant; tags: N-terminal GST; dsDNA, one strand shown. The essentials:
as §1

A further test has as its target T8, ELK4 (Homo sapiens, UniProt P28324-2 1-405).
T8 sequence: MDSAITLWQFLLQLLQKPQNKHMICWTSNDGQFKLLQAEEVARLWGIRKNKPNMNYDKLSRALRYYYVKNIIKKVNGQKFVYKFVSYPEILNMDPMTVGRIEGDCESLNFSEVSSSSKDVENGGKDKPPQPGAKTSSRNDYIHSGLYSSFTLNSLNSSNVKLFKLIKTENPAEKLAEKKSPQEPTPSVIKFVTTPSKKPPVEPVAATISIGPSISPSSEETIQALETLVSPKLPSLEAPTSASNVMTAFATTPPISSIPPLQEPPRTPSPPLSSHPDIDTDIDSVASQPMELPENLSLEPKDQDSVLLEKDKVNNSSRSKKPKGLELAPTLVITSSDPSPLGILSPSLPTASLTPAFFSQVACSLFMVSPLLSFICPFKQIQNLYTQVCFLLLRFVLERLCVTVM
The settings on record: protein: recombinant; tags: N-terminal GST; dsDNA, one strand shown. The essentials:
as §1

The next test addresses T9, ETV2 (Homo sapiens, UniProt O00321 1-342).
T9 sequence: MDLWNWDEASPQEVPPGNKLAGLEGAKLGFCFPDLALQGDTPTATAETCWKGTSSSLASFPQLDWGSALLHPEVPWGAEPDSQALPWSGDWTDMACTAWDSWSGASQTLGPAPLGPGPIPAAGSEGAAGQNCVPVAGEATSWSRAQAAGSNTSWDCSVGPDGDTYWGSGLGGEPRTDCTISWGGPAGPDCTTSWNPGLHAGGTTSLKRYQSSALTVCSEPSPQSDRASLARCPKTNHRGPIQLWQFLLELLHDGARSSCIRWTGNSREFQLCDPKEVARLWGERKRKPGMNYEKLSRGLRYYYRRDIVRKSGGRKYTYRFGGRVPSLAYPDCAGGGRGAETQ
As to conditions: protein: recombinant; tags: N-terminal GST; dsDNA, one strand shown. The essentials:
as §1

A further test deals with T10, ELF3 (Homo sapiens, UniProt P78545 1-371).
T10 sequence: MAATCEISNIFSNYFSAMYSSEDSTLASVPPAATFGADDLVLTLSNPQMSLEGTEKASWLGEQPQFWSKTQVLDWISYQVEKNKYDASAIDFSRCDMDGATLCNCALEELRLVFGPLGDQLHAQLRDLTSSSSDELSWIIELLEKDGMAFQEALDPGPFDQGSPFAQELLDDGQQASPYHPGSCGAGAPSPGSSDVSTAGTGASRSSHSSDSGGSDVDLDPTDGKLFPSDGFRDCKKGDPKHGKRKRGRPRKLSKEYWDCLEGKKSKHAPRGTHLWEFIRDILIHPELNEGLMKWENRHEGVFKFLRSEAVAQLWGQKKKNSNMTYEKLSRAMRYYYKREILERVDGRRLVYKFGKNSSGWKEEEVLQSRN
As to conditions: protein: recombinant; tags: N-terminal GST; dsDNA, one strand shown. The procedure, abridged:
as §1

Another test deals with CRX (Homo sapiens, UniProt O43186 1-299). The settings on record: protein: recombinant; tags: N-terminal GST; dsDNA, one strand shown. The procedure, abridged: as §1
Chain of CRX (O43186 whole entry): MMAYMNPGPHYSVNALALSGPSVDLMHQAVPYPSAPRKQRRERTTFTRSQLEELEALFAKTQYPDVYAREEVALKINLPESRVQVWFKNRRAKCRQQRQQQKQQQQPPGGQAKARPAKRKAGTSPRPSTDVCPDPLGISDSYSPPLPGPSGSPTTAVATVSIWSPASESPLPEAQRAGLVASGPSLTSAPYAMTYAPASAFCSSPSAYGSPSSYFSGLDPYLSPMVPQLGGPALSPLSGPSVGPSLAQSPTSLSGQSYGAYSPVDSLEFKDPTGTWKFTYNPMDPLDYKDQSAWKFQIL
For another test, the target named is ETV1 (Homo sapiens, UniProt P50549 1-477). As to conditions: protein: recombinant; tags: N-terminal GST; dsDNA, one strand shown. The procedure, abridged:
as §1

Chain of SPIB (Q01892 whole entry): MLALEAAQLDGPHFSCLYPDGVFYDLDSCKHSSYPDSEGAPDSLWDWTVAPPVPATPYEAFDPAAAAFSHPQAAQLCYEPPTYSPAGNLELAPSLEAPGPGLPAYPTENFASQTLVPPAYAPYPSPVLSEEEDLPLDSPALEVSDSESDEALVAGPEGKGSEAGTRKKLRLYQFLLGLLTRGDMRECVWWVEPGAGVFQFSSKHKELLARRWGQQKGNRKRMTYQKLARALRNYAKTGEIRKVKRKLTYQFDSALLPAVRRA
Chain of ELF4 (Q99607 whole entry): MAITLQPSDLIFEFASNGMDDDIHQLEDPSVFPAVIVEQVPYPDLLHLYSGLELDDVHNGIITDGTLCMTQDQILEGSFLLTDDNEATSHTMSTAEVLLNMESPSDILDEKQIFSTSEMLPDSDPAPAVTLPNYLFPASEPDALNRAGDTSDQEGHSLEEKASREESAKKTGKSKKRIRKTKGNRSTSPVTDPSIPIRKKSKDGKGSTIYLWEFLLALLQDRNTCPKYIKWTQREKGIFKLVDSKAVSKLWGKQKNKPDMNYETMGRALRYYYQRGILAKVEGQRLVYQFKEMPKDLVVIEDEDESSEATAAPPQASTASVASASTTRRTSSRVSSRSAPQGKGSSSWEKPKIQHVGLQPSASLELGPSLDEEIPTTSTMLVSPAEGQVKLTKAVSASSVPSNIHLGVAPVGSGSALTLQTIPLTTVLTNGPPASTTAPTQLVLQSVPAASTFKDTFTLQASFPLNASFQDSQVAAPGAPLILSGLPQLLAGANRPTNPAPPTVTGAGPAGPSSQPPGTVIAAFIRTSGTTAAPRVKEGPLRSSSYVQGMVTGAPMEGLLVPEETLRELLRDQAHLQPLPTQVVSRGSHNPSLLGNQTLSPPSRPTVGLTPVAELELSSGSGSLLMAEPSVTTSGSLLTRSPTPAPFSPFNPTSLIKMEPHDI
Chain of ETV1 (P50549 whole entry): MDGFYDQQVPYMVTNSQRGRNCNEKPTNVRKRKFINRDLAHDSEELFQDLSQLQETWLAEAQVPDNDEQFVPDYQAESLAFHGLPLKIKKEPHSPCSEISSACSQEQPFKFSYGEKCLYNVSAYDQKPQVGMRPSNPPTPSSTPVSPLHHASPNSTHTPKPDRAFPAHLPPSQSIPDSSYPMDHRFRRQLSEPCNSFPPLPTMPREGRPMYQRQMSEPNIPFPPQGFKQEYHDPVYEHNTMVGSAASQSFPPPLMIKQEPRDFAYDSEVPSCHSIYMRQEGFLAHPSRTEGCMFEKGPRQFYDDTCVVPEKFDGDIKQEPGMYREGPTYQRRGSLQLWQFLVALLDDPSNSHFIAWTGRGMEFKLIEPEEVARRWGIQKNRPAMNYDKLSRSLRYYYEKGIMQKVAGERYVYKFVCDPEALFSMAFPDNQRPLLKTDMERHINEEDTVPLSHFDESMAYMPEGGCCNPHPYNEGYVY
Chain of ELF1 (P32519 whole entry): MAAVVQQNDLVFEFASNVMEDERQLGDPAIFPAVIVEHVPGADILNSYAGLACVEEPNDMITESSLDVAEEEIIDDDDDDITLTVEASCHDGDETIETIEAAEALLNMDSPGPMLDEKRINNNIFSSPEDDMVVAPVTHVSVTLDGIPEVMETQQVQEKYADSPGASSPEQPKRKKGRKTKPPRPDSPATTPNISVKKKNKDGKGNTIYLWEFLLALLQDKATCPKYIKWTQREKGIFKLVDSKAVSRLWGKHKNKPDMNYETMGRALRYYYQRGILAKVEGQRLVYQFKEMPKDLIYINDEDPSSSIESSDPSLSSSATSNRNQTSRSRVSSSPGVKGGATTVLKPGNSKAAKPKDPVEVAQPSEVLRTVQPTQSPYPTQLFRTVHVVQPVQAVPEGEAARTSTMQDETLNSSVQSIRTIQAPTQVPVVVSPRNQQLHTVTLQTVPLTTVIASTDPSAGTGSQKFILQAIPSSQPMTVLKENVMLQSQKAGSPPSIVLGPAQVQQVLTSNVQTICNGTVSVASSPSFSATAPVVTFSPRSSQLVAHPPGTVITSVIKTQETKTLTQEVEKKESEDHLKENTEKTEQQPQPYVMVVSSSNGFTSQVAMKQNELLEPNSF

On to AATCCA, for which the binding signal is 1.09 fold enrichment (6-mer frequency, TF over GST control) in the test with FLI1; 1.07 fold enrichment (6-mer frequency, TF over GST control) with ELK1; 1.09 fold enrichment (6-mer frequency, TF over GST control) in the test with GABPA; 1.1 fold enrichment (6-mer frequency, TF over GST control) in the test with ERG; 1.09 fold enrichment (6-mer frequency, TF over GST control) with ELF1; 1.07 fold enrichment (6-mer frequency, TF over GST control) in the test with EHF. The binding signal is 1.12 fold enrichment (6-mer frequency, TF over GST control) in the test with SPIB; 1.07 fold enrichment (6-mer frequency, TF over GST control) with ELK3; 1.11 fold enrichment (6-mer frequency, TF over GST control) with FEV; 1.07 fold enrichment (6-mer frequency, TF over GST control) in the test with ETV5; 1.78 fold enrichment (6-mer frequency, TF over GST control) with HSF1; 1.12 fold enrichment (6-mer frequency, TF over GST control) with ELF4. Moreover, the binding signal in the test with ELK4 is 1.18 fold enrichment (6-mer frequency, TF over GST control); in the test with ETV2 it was 1.03 fold enrichment (6-mer frequency, TF over GST control); with ELF3 it was 1.1 fold enrichment (6-mer frequency, TF over GST control); in the test with CRX, 2.33 fold enrichment (6-mer frequency, TF over GST control); with ETV1 it was 1.12 fold enrichment (6-mer frequency, TF over GST control).
